Compound activity deposited in PubChem BioAssay by National Center for Advancing Translational Sciences (NCATS).
A549 viability: Nrf2 qHTS screen for inhibitors: counterscreen for cytotoxicity. 390,000 tested, 0.16% active. Potency, µM (series often up to 46 µM), usual class: inhibitors. A549 ARE-Fluc cells, CellTiter-Fluor viability, 18-24 h. AID 504648, 2011
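Cytotoxicity counterscreen: CellTiter-Fluor fluorescence was measured in A549 ARE_Fluc cells after 18-24 h of compound exposure in a concentration series. The subsequent BugLite luminescent read reports ARE-luciferase activity.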
Nrf2 ARE act: qHTS of Nrf2 Activators; AREc32 ARE-luciferase reporter (MCF7-derived line), luminescence, 24 h; Potency, µM (highest dose often 46.1 µM), actives largely listed as activators; 410,000 tested, 0.31% active; AID 624171, 2012; further: nearly all actives have a fitted effect of over 65% in size
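Luciferase luminescence (Steady-Glo, 30 min at room temperature) served as the read-out of ARE activation in AREc32 cells treated with compounds for 24 hr at 37 deg C.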
HepG2 viability: qHTS for Inhibitors of TGF-b: Cytotox Counterscreen; HepG2 CAGA-GFP viability, ATP luminescence, 18 h; Potency, µM (highest dose often 46.1 µM), most hits filed as cytotoxic; AID 588856, 2011; 410,000 tested, 0.76% active
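CellTiter-Glo luminescence gave cytotoxicity after 18 hours at 37 degrees C. The cells were HepG2 CAGA-GFP in 1% FBS DMEM, stimulated with 500 pg/mL TGF-beta after compound addition. %Activity was normalised to no-cell wells (complete cell-killing) and DMSO (no toxicity), and curves were fitted and classified.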
TGFb SMAD3 inh: qHTS for Inhibitors of TGF-b | 410,000 tested, 1.2% active | HepG2 CAGA-GFP TGF-b/SMAD3 reporter, GFP fluorescence, 18 h; TGF-beta stimulated, 500 pg/mL final | Potency, µM (doses to about 46.1 µM), actives largely listed as inhibitors; further: nearly all actives have a fitted effect of over 65% in size
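Inhibition of TGF-beta-driven CAGA-GFP reporter expression in HEPG2 cells is measured by cellular GFP fluorescence after 18 h stimulation with 500 pg/mL recombinant TGF-beta in 1% FBS medium at 37 degrees C.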
Nrf2 block: Nrf2 qHTS screen for inhibitors. A549 ARE-Fluc reporter, luciferase luminescence, 18-24 h. Potency, µM (titrated, usually from 46 µM), usual class: inhibitors. 360,000 tested, 2.1% active. AID 504444, 2011; further: nearly all actives have a fitted effect of over 60% in size
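Quantitative HTS in A549 cells stably bearing an antioxidant response element-firefly luciferase construct. Inhibition of Nrf2-driven transcription was scored by luminescence after 18-24 h of compound exposure at 37 °C.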
A number is an active result; n = inactive; u = inconclusive; x = no result given; ! = a repeat was not active; [ ] = dose if it differs, or a comment. A selection: hits, their analogues and other compounds. The true share with any hit is near 3.6%. The call rests on the fitted dose curve; in most records, active means well fitted curve in the direction sought with a large enough effect; inconclusive means small, poorly fitted or top-dose-only effect, or another doubt; inactive means no such curve, though single readings can be large; an effect the other way counts as inactive or inconclusive.

SMILES	A549 viability	Nrf2 ARE act	HepG2 viability	TGFb SMAD3 inh	Nrf2 block
CCOC(=O)CNC(=O)Cc1ccc(Cl)cc1	n	n	n	n	n
COc1ccc(NC(=O)CSc2nnc(N)n2CC(=O)Nc2ccc(OC)cc2)cc1	n	n	n	n	n
COc1ccc(-n2c(=O)c3sc4ccccc4c3n(CC(=O)NC3CCCCC3)c2=O)cc1	n	n	n	n	u
Cc1ccc(C(=O)NCCNC(=O)Cc2ccccc2)cn1	n	n	n	n	n
NNC(=S)NC1CCCCCCCCCCC1	n	n	8.91µM	10µM	n
Cn1c(O)c(N=NC(=N)N)c2ccccc21	n	n	n	n	u
CCn1c(=O)cc(SCC(=O)Nc2cccc(SC)c2)c2ccccc21	n	n	n	u	13µM
CC(=O)c1ccc(NC(=O)COc2ccccc2-c2nc(-c3ccc(C)cc3)no2)cc1	n	n	n	n	26µM
Cc1cccc(N2C(=O)CCSC23C(=O)N(Cc2ccc(F)cc2)c2ccccc23)c1 (stereo unspecified)	n	n	17.8µM	u	u
CC(C)=CCc1c2c(c3occ(-c4ccc(O)cc4)c(=O)c3c1O)C=CC(C)(C)O2	u	n	10µM	7.9µM	u
COc1ccc(NC(=S)NC(NC(=O)c2ccc(Cl)cc2Cl)C(Cl)(Cl)Cl)c([N+](=O)[O-])c1 (stereo unspecified)	u	n	n	11µM	u
N=c1c2c(ccn1CCc1ccccc1)Oc1ccc3ccccc3c1C2c1ccccc1 (stereo unspecified)	3.66µM	x	x	x	3.66µM
COc1ccccc1N1CCN(CC(O)COc2cc(C)cc(C)c2)CC1 (stereo unspecified)	n	n	n	n	n
CC(C)(C)OC(=O)CC[C@@H](C(=O)NCCCCCCCCCCC(=O)N1CCN(C(=O)OC(C)(C)C)CC1)n1cc(CCCCCNC(=O)OC(C)(C)C)nn1	n	n	n	n	u
COc1ccccc1OCC(=O)Nc1ccncc1	n	n	n	n	n
COc1ccc(C23CC4CC(CC(C4)C2)C3)cc1C(=O)NCCN(C)C	n	n	15.8µM	u	n
C[C@@H]1CN([C@@H](C)CO)C(=O)Cc2cc(NC(=O)Nc3ccc(F)cc3)ccc2O[C@@H]1CN(C)Cc1ccc(Cl)c(Cl)c1	u	n	16µM	u	u
CC(Oc1ccc2c3c(c(=O)oc2c1)CCCC3)C(=O)NCC1CCC(C(=O)O)CC1 (stereo unspecified)	n	n	n	n	n
CC(=O)c1cccc(NC(=O)CSc2nc(=O)n(Cc3cccnc3)c3c2CCC3)c1	n	n	n	n	x
COc1cccc(C2=Nn3c(nnc3-c3ccccc3O)SC2)c1	n	n	n	n	n
Cc1ccc(/C=N/Nc2cc(C)nc(NCc3ccccc3)n2)cc1	n	n	12.6µM	u	u
CCOC(=O)NC(Nc1cc(C)ccn1)(C(F)(F)F)C(F)(F)F	n	n	n	n	x
O=C(Nc1ccc(C(F)(F)F)cc1)C1CCCN(S(=O)(=O)c2cccc3cccnc23)C1 (stereo unspecified)	n	n	n	11µM	n
CC1=C(C(=O)OCc2ccccc2)C(c2ccccc2OC(F)F)NC(=O)N1 (stereo unspecified)	n	n	n	u	23.1µM
CCOc1ccc(Nc2nc(N)nc(CCl)n2)cc1	u	n	n	11µM	u
SMILES	A549 viability	Nrf2 ARE act	HepG2 viability	TGFb SMAD3 inh	Nrf2 block
Nc1nc(NCc2ccco2)nc(N2CCOCC2)c1[N+](=O)[O-]	n	u	n	n	u
Cc1nnc(N/N=C/c2cc(C)n(-c3ccc(F)cc3)c2C)n1N	n	n	n	14µM	u
C/C(=N\NC(=S)NC1CCCCC1)c1ccc(OC(F)F)cc1OC(F)F	n	n	n	u	21µM
CC1=CC(=O)c2ccccc2C1=O	n	n	16µM!	u	n
CCC(=O)N1CCc2cc(S(=O)(=O)CCC(=O)Nc3ccc(Cl)c(C(F)(F)F)c3)ccc21	n	n	n	u	21µM
CC(C)Oc1ccc(F)cc1-c1cc(C(=O)NCc2cc(C(F)(F)F)cc(C(F)(F)F)c2)[nH]n1	x	n	n	11µM	x
